Data reported in PubChem BioAssay (NCI).
This is part of a sample that, as a whole, favours compounds with a hit. Of some 79,000 tested, about 15% had one in any assay. Unmarked numbers belong to inactive results. The source made the active and inactive calls. Rule as the data show it: active = growth inhibition above about 70%; inactive = the rest.

Experiments:
[1] = NCI Yeast Anticancer Drug Screen. Data for the rad50 strain (AID 155);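 also: 0% = growth of vehicle-only cultures of the same strain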; conditions: S. cerevisiae rad50 strain growth inhibition; at 50.0 µM; stronger effect = higher value
Summary of the method: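 Compounds were tested on a yeast strain with an engineered DNA damage repair alteration; the reported value is growth inhibition normalised to vehicle treatment.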

[2] = NCI Yeast Anticancer Drug Screen. Data for the mec2-1 strain (AID 157); conditions: S. cerevisiae mec2-1 strain, at 50.0 µM, stronger effect = higher value
Summary of the method: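 Test agents were screened against the mec2-1 yeast strain, with defined DNA repair or cell cycle alteration. Growth was scored as inhibition against vehicle-only controls.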

[3] = NCI Yeast Anticancer Drug Screen. Data for the sgs1 mgt1 strain (AID 161);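 also: 0% = growth of cultures given vehicle only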; conditions: S. cerevisiae sgs1 mgt1 strain, at 50.0 µM, stronger effect = higher value
Summary of the method: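 Mutant yeast exposed to compound; growth scored against vehicle-only wells.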

[4] = NCI Yeast Anticancer Drug Screen. Data for the cln2 rad14 strain (AID 165);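 also: 0% = growth equal to vehicle treated cultures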; conditions: S. cerevisiae cln2 rad14 strain, at 50.0 µM, stronger effect = higher value
Summary of the method: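 Growth of compound-exposed yeast (cln2 rad14 genotype) measured and expressed as inhibition relative to vehicle.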

[5] = NCI Yeast Anticancer Drug Screen. Data for the bub3 strain (AID 167); conditions: S. cerevisiae bub3 mutant strain, at 50.0 µM, stronger effect = higher value
Summary of the method: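 Growth of a checkpoint-deficient yeast mutant is measured after compound exposure. Values represent inhibition relative to vehicle.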

[6] = NCI Yeast Anticancer Drug Screen. Data for the mlh1 rad18 strain (AID 175); conditions: S. cerevisiae mlh1 rad18 strain growth inhibition; at 50.0 µM; stronger effect = higher value
Summary of the method: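 In this whole-cell yeast screen, a strain with altered DNA damage repair is challenged with compound, and its growth is measured against matched vehicle-treated controls.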

| Structure (SMILES) | growth inhibition [1] [%] | growth inhibition [2] | growth inhibition [3] | growth inhibition [4] [%] | growth inhibition [5] | growth inhibition [6] |
| --- | --- | --- | --- | --- | --- | --- |
| COC(=O)c1cc(C)ncc1C#N | 0.45 | 1.15% | -4.7% | 0.3 | 2.95% | 8% |
| CC1CCCCC1(C)O (stereo unspecified) | 23.9 | 34.6% | -19.4% | 1.75 | 9% | 11.4% |
| COCC1CCCCC1O (stereo unspecified) | -9.95 | 7.15% | 3.05% | 26.8 | 18.1% | -2.35% |
| C=CCOC(=O)C(C)OC(=O)OCC (stereo unspecified) | 9.2 | 10.7% | 6.85% | 8.1 | -2.1% | 7.15% |
| COc1ccccc1NC(=O)C1=C(C)NC(C)=C(C(=O)Nc2ccccc2OC)C1c1ccccc1OC | 15.2 | -6.65% | -26.8% | 17.1 | 0.35% | 1.85% |
| O=C(O)/C=C/c1cnc[nH]1 | -4.9 | -2.3% | -5.65% | 11.9 | 9.65% | -1% |
| OC1(c2ccccc2)CC2C=CC1C2 (stereo unspecified) | -5.9 | 8.2% | 8.05% | 17.2 | 15.3% | 5.15% |
| COc1ccccc1N=Nc1c(-c2cccs2)nn(C(=S)SC)c1C(F)(F)F | -3.5 | 10.2% | -21.6% | -3.9 | 18.7% | 30.8% |
| O=C(O)CC(=O)c1ccccc1 | -27.8 | 4.85% | -10.4% | 14.2 | 4.35% | -15.8% |
| CCCCC(C)NC(=O)c1ccccc1 (stereo unspecified) | 4.3 | 11.3% | -23.8% | -52.5 | -3.8% | 2% |
| FC(F)Cc1ccccc1 | 3.55 | -0.75% | 11.1% | -7.15 | -1.5% | -6.6% |
| Cc1ccc(N(C)C)cc1 | -25.3 | -15.1% | 10.8% | -18.4 | -0.45% | 6.4% |
| CN(C)c1nc(Cl)c2c(-c3ccccc3)c(-c3ccccc3)oc2n1 | -0.6 | 3% | 10.5% | 16.1 | 24.6% | -25.1% |
| O=C(O)CC(Sc1ccccc1)c1ccccc1 (stereo unspecified) | 12.9 | -9.2% | -2.8% | 32 | 45.7% | 7.7% |
| Cc1c2c(n3c(nc4ccccc43)c1C#N)SCC2 | -51.3 | -49.3% | -44.5% | -8.5 | -22% | -17.5% |
| CCCCNC(=O)CCC(NS(=O)(=O)c1ccc(C)cc1)C(=O)NCCCC (stereo unspecified) | 5.1 | 2.1% | -9% | 1.85 | -3.1% | -18.7% |
| OCC1CCCCCCC1 | -4.25 | -19.7% | -3.15% | 18.4 | -3.65% | -10.4% |
| CCCCCCCCCCCCSc1nc2c([nH]1)c(=O)n(C)c(=S)n2C | -24.1 | 0.75% | -31.9% | 16.4 | -1.05% | -15.2% |
| Cc1cccc(Cl)c1N=Nc1c(C)nc(N)nc1-c1ccccc1 | 7.1 | 15.8% | 5.8% | -11.5 | 1.1% | 7.8% |
| CSc1ccc(NC(=O)Oc2cc(C)c(Cl)cc2C(C)C)cc1 | 39.6 | 94.8% (active) | 91.8% (active) | 15.8 | 97.8% (active) | 93.5% (active) |
| COC(=O)/C(C#N)=C(\C)CC(C)C | 13.2 | -17.4% | -20.1% | -3.65 | -24.4% | -9% |

| Structure (SMILES) | growth inhibition [1] [%] | growth inhibition [2] | growth inhibition [3] | growth inhibition [4] [%] | growth inhibition [5] | growth inhibition [6] |
| --- | --- | --- | --- | --- | --- | --- |
| CC(C)(O)c1cccc(I)c1 | 7.7 | -58.9% | -21.1% | -144 | -39.8% | 1.55% |
| CC(=O)[C@H]1CC[C@H]2[C@@H]3CC[C@H]4C[C@@H](OC(c5ccccc5)(c5ccccc5)c5ccccc5)CC[C@]4(C)[C@H]3CC[C@]12C | -3.55 | 11.8% | 0.95% | -3.95 | -5.5% | -17.6% |
| CC1CC(C)NC(C)C1 (stereo unspecified) | -17.1 | -25.6% | -50% | 3.15 | -10.9% | -7.6% |
| NC(=O)C(Cl)=C(Cl)Cl | 2.85 | 10.4% | -2% | -4.75 | -4.8% | 1.65% |
| C/C(=N\NC(=S)N1CCCC1)c1ccc[nH]1 | -6.55 | 3.05% | -0.05% | -11.6 | -7.75% | -2.3% |
| COc1cccc(C=Nc2ccc(N(C)C)cc2)c1O.COc1cccc(C=Nc2ccc(N(C)C)cc2)c1O.[Co] | 31.4 | 5.55% | 14.6% | 2.9 | 8.25% | -2.3% |
| Cc1cc(NC(=O)N(CCCl)N=O)c(C)cc1NC(=O)c1ccccc1 | 24.5 | -22.5% | 40.5% | -3.4 | -0.5% | 55.2% |
| Cc1ccc(N=C(N)N)cc1 | -1.25 | 0.3% | 1.05% | 12.3 | 0.7% | -1.8% |
| COC(=O)/C=C/C(=O)N1CC(C)N(C(=O)/C=C/C(=O)OC)CC1C (stereo unspecified) | -8.45 | -3.55% | -9.2% | 37.4 | 1.45% | -14.4% |
| CC1CCC(C)C(O)C1 (stereo unspecified) | -21.9 | -22.3% | -19.1% | 23.1 | -27.8% | 3.25% |
| Cc1cccc(C(C)(C)C)c1NC(=O)/C(Cc1nc2ccc([N+](=O)[O-])cc2[nH]c1=O)=N/NC(=O)C[N+](C)(C)C | 6.4 | -10.4% | -9.1% | -17.4 | -18.9% | -22.6% |
| CCC(=O)Oc1cccc(C)c1 | 13.8 | -8.4% | 2.05% | -10.6 | 4.2% | -15.4% |
| CCOC(=O)/C=C(/C)c1ccccc1 | 12.2 | 18.2% | 6.9% | 0.7 | -2.7% | 3.1% |
| CC(O)COC1CCCCC1 (stereo unspecified) | -2.75 | -10.9% | 3.85% | -7.25 | -3.95% | -0.95% |
| O=C1C=C(N2CCCC2)c2ccccc21 | 15.4 | -9.25% | 3.85% | -18.9 | -27.6% | 12.8% |
| Cc1ccc(S(=O)(=O)NC(=O)C2(Br)S(=O)(=O)OCCOS2(=O)=O)cc1 | 1.25 | -28.4% | 6.1% | -54.9 | 24.6% | 12% |
| COc1ccc(NC2=CC(=O)C(=O)c3ccccc32)nn1 | -4 | 4.8% | -19.8% | -34.8 | -1.65% | -16% |
| O=C1CC2C(=O)N(Cc3ccccc3)C1C(S(=O)(=O)c1ccccc1)C2S(=O)(=O)c1ccccc1 (stereo unspecified) | 10.4 | 9.4% | 2.75% | 26.9 | -8.7% | 23.9% |
| COC(=O)/C=C/C(=O)OC | 9.75 | 14.4% | 19.4% | 9.3 | 9.45% | 6.6% |
| Cc1ccccc1Nc1nc2ccccc2nc1NS(=O)(=O)c1ccccc1 | 5.1 | 0% | 5.85% | -0.8 | 18.1% | -58.4% |
